This is part of a sample that, as a whole, favours compounds with a hit. Of some 83,000 tested, about 20% had one in any assay.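 How to read the values: 0–100, growth inhibition (40 = 60% inhibited); 0, no net growth; -100 to 0, cell death (-40 = 40% of starting cells died; -100 = all dead).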 Calls of active or inactive are those of the source.
These compounds were tested on NCI-H23 lung (assay: NCI-60 one-dose screen, 48 h (100 = growth as untreated, 0 = no growth, -100 = all killed)). Settings: 10 µM unless noted.
Method: Growth inhibition of the NCI-H23 human Non-Small Cell Lung tumor cell line is measured as a screen for anti-cancer activity. Cells are grown in 96 well plates and exposed to the test compound for 48 hours. Compounds are tested at a single concentration, which is 10^-5 M for most compounds. The reported endpoint is percent growth (GI% or GIPRCNT), where numbers from 0 - 100% represent growth inhibition, and numbers from -100% - 0 represent cell death. For example, a value of 40 represents 60% growth inhibition. A value of 0 means no net growth occurred over the course of the experiment. A value of -40 indicates 40% of cells at the beginning of the experiment died by the end of the experiment. A value of -100 means all cells are dead at the end of the experiment.
NCI-60 Human Tumor Cell Lines Screen was performed using the standard one-dose NCI protocol, which is described in more detail at https://dtp.cancer.gov/discovery_development/nci-60/default.htm.
Compounds with GIPRCNT values below 10 were considered active. Activity score was based on GIPRCNT using the following formula: […]
Score is 0 for GIPRCNT values of 100 or above, 50 for GIPRCNT values of 0, and 100 for GIPRCNT values of -100.
In the case of `CC1=C2[C@@H](CC1)[C@]1(C)O[C@@](C3CCNCC3)(C[C@H]1OC(=O)CO)[C@H]2OC(=O)/C=C/c1ccccc1`, the growth is reported as 84.9% (inactive). `CC(C)Cc1nc(Nc2ccccc2)[nH]c(=O)c1C#N` was tested, and the growth was 33.8% (inactive). For `COC(=O)c1ccc2c(c1)c1c(C)c3cnccc3c(C)c1n2C`, the growth was -47.1% (active). In the case of `COc1cc(N2C(=O)[C@H](Cl)C2c2ccc(SC)cc2)cc(OC)c1OC` (stereo not given in full), the growth is reported as 16.7% (inactive). `CNCC[C@H](Oc1cccc2ccccc12)c1cccs1` was tested, and the growth was 80.6% (inactive). With `FC(F)(F)c1[nH]ncc1-c1nc2ccc3[nH]ncc3c2c2c1CCCC2` the growth was 7.15% (active). With `Oc1c(CN2CCC(N3CCOCC3)CC2)cc(Cc2cc(CN3CCC(N4CCOCC4)CC3)c(O)c3ncccc23)c2cccnc12` the growth was 40.8% (inactive). For `CCOC(=O)c1nnn(-c2no[n+]([O-])c2-c2ccc(OC)cc2)c1COc1cccc2cccnc12`, the growth was 31.6% (inactive). `COc1cccc(-c2cn3nc(-c4cn(C)c5ccccc45)sc3n2)c1` was tested, and the growth was 90% (inactive). With `C#CCOc1cccc(Nc2ncnc3c2ncn3C2CCN(C(=O)CCl)C2)c1` (stereo not given) the growth was -23.1% (active). With `Cc1cn(C)cn1` the growth was 97.7% (inactive). In the case of `O=CCCCOCc1ccccc1`, the growth is reported as 96.4% (inactive). `CC(=O)O[C@H]1CC[C@]2(C)[C@H]3CC=C4[C@@H]5CC(C)(C)CC[C@]5(C(=O)N5CCN(CCC#N)CC5)CC[C@@]4(C)[C@]3(C)CC[C@H]2C1(C)C` was tested, and the growth was 45.3% (inactive). In the case of `NC(=O)c1ccccc1OCC(=O)Nc1ccc(Cl)c(Cl)c1`, the growth is reported as 104% (inactive). With `C/C(=N\Nc1ccccc1)c1ccc(NC2=CC(=O)c3ccccc3C2=O)cc1` the growth was 21.4% (inactive). `N#Cc1c(-c2ccccc2)nc2c(c(-c3ccccc3)nn2-c2ccccc2)c1-c1ccc(N2CCCCC2)cc1` was tested, and the growth was 93.9% (inactive). `COc1cc2c(c(OC)c1OC)CCC(c1cccc(C(=O)Nc3ccc(Br)cc3)c1)O2` (stereo not given) was tested, and the growth was 75.8% (inactive). `Cc1oc(-c2ccc(Cl)cc2)nc1C1=NN(C(=O)c2ccncc2)C(c2ccccc2)C1` (stereo not given) was tested, and the growth was 87.3% (inactive). In the case of `Clc1ccc(Nc2ncc(Cc3cccc(Cl)c3Cl)s2)cc1`, the growth is reported as 88.7% (inactive). With `Cc1cc(N2CCN(CC(=O)Nc3ccc4c(ccn4Cc4ccccc4)c3)CC2)nc(N2CCOCC2)n1` the growth was 83.8% (inactive). `CCN1C2CCC1/C(=C\c1ccccc1)C(=O)/C2=C/c1ccccc1` was tested, and the growth was 32.5% (inactive). For `CN(C)c1ccc(/C=C2\C=C(c3nc4ccccc4s3)OC2=O)cc1`, the growth was 91.9% (inactive). In the case of `CCCn1c(=S)sc2c(NNC(C)=O)nc(C)nc21`, the growth is reported as 99.3% (inactive). `O=C1/C(=C/c2ccc(Cl)cc2)CN(C(=O)C(Cl)Cl)C/C1=C\c1ccc(Cl)cc1` was tested, and the growth was -69.2% (active). `CCOC(=O)c1ccc[nH]1` was tested, and the growth was 87.7% (inactive). With `O=c1oc2c(cc1-c1ccccc1)c[n+]([O-])c1ccccc21` the growth was 101% (inactive). `COCC(=O)Oc1cc(-c2ccc(C)cc2C)c(OC(=O)COC)c(-c2ccc(C)cc2C)c1` was tested, and the growth was 68.8% (inactive). With `Cn1cc(-c2csc(-c3cn(CCCN4CCOCC4)c4ccc(F)cc34)n2)c2cccnc21` the growth was 63.7% (inactive). In the case of `COc1ccc(-c2cc(C(=O)N3N=C(c4ccc(N)cc4)CC3c3ccc(Cl)cc3)c3ccccc3n2)cc1` (stereo not given), the growth is reported as 48.1% (inactive). In the case of `C=C(C)[C@@H]1CC[C@]2(COC3CCCCO3)CC[C@]3(C)[C@H](CC[C@@H]4[C@@]5(C)C=C(C=O)C(=O)C(C)(C)[C@@H]5CC[C@]43C)[C@@H]12` (stereo not given in full), the growth is reported as -58.9% (active). In the case of `CN(C)Cc1ccc(NC(=O)c2cncc(C#Cc3cnc(N)c4ncccc34)c2)cc1C(F)(F)F`, the growth is reported as 42.1% (inactive). With `CC(C)(C)OC(=O)CN1CCc2c(sc3ncnc(N4CCN(c5ccc(F)cc5)CC4)c23)C1` the growth was 88.2% (inactive). In the case of `COC1C(O)CC(OC2CC(OC3CC(O[C@@H]4C(=O)c5c(cc6cc(OC7CC(OC8CC(O)C(O)C(C)O8)C(O)C(C)O7)c(C)c(O)c6c5O)CC4[C@H](OC)C(=O)C(C)=O)OC(C)C3O)OC(C)C2O)OC1C` (stereo not given in full), the growth is reported as -23.8% (active). In the case of `C1CCC(N2CN3c4nonc4N4CN(C5CCCCC5)CN5c6nonc6N(C2)C3C45)CC1` (stereo not given), the growth is reported as 98.4% (inactive). In the case of `O=C(/C=C/c1ccccc1)c1ccc(-n2cc(CN3CCN(c4cc5c(cc4F)c(=O)c(C(=O)O)cn5C4CC4)CC3)nn2)cc1`, the growth is reported as 79.7% (inactive). In the case of `CCCCn1c(NC(C)=O)c(S(=O)(=O)c2ccccc2)c2nc3ccccc3nc21`, the growth is reported as 94% (inactive). `COC(=O)c1c2c(c(C)[n+]([O-])c1C)C(=O)C(NCc1ccccc1)=CC2=O` was tested, and the growth was 9.17% (active). For `C=CCN=c1sc(-c2ccc3ccccc3c2)cn1NC(=O)c1cc2ccc1CCc1ccc(cc1)CC2`, the growth was 55.8% (inactive). `CC(=O)c1ccc(-n2cc(CN3CCN(c4cc5c(cc4F)c(=O)c(C(=O)O)cn5C4CC4)CC3)nn2)cc1` was tested, and the growth was 83.5% (inactive). For `Cc1sc2nc(NCCN)[nH]c(=O)c2c1C`, the growth was 91% (inactive).

From PubChem BioAssay (NCI)
